Data published in PubChem BioAssay (NCATS).
Inconclusive results are not listed. The source made the active and inactive calls. Unless noted, calls follow the shape of the full dose curve.

Assays:
[1] = target: Estrogen receptor (Homo sapiens) (UniProt P03372); assay: qHTS assay for small molecule agonists of estrogen receptor alpha signaling (AID 588514);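 also: 0% = vehicle only and 100% = reference agonist; nearly all actives have a fitted effect of over 70% in size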
How it was run: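 Efficacy is expressed against 20 nM 17-beta-estradiol (100%) and DMSO basal (0%); EC50 from Hill equation. Assay: beta-lactamase reporter in ER-alpha-UAS-bla HEK 293 cells, 18 h compound incubation, CCF4 detection.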

[2] = target: Peroxisome proliferator-activated receptor delta (Homo sapiens) (UniProt Q03181); assay: qHTS assay for small molecule agonists of peroxisome proliferator-activated receptor delta signaling (AID 588534);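 also: 0% = DMSO basal wells and 100% = positive control agonist at 10 µM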
Sequence of Peroxisome proliferator-activated receptor delta (Homo sapiens) (Q03181 whole entry, looked up): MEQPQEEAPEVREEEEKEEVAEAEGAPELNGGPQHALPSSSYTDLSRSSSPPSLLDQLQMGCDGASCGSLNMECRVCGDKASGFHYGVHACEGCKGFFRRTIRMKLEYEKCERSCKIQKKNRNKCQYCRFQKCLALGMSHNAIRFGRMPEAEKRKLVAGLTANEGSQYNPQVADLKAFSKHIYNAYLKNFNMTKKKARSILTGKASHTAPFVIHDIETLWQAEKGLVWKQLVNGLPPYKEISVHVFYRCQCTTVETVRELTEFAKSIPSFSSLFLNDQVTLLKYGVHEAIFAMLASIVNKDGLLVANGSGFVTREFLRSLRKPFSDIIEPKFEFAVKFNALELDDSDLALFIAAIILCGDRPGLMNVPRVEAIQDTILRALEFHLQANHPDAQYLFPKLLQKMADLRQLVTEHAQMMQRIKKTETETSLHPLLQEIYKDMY
How it was run: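 Agonist-mode qHTS; reporter cells, 5 hrs 37 C pre-incubation; compound titration, 18 hrs 37 C; CCF4 dye, 2 hrs RT; fluorescence read. EC50/efficacy via Hill fit.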

[3] = target: Peroxisome proliferator-activated receptor delta (Homo sapiens) (UniProt Q03181); assay: qHTS assay for small molecule antagonists of peroxisome proliferator-activated receptor delta signaling (AID 588535; active = well fitted inhibition curve with a large enough effect in the signal ratio, with a control signal flat, not every such curve was filed as active; the % refers to the signal ratio)
How it was run: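 Inhibition of PPAR-delta response element-driven beta-lactamase expression is measured in HEK293T cells exposed to a compound titration series for 18 hrs at 37 C. Half-maximal inhibition comes from Hill equation fitting.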

[4] = target: Peroxisome proliferator-activated receptor gamma (Homo sapiens) (UniProt P37231); assay: qHTS assay for small molecule agonists of peroxisome proliferator-activated receptor gamma signaling (AID 588536; active = well fitted curve in the direction sought with a large enough effect in the signal ratio, with a control signal flat, not every such curve was filed as active; the % refers to the signal ratio;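 also: 0% = DMSO basal wells and 100% = rosiglitazone at 2 µM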)
Sequence of Peroxisome proliferator-activated receptor gamma (Homo sapiens) (P37231 whole entry, looked up): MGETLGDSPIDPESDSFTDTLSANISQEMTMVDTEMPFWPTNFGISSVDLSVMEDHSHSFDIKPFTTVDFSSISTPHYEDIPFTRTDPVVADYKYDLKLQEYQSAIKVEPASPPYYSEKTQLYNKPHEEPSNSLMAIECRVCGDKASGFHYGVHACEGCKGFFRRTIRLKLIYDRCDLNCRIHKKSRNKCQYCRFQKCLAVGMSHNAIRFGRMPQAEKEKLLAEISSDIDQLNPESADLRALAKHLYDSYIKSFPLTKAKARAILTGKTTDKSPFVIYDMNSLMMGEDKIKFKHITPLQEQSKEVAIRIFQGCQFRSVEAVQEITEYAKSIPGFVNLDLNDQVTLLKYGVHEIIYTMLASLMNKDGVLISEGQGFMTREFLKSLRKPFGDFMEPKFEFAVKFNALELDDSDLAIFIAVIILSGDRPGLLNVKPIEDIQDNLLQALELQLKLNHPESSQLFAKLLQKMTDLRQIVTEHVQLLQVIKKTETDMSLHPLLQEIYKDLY
How it was run: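 Beta-lactamase reporter read-out: CCF4 fluorescence (ex 405, em 460/530 nm) after 2 h at RT. HEK293 GeneBLAzer cells were treated for 16 h at 37 C. Hill fits gave EC50 and efficacy versus 2 uM rosiglitazone (100%) and DMSO (0%).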

[5] = target: Vitamin D3 receptor (Homo sapiens) (UniProt P11473); assay: qHTS assay for small molecule antagonists of vitamin D receptor signaling (AID 588541);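 also: receptor activated by calcitriol during compound treatment; series mostly up to about 77 µM; % is scaled to controls: 0 for no effect and ±100 for the full control effect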
Sequence of Vitamin D3 receptor (Homo sapiens) (P11473 whole entry, looked up): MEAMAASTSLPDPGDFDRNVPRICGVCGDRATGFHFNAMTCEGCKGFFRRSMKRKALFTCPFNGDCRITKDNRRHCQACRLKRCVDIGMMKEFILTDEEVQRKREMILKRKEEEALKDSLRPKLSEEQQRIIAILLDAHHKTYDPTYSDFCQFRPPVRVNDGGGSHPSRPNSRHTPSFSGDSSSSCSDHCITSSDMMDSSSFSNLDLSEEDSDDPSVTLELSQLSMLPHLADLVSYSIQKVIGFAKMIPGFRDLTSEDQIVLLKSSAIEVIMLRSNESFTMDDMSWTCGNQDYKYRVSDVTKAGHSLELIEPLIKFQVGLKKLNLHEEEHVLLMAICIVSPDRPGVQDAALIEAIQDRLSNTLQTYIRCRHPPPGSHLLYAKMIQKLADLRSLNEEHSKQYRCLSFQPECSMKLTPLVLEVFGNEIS
How it was run: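 VDR-UAS-bla HEK293T cells (2000/well, 2% charcoal-stripped FBS) were treated with titrated compounds plus 1-alpha,25-dihydroxyvitamin D3 (50 nM or 3 nM final) for 16 h at 37 C. CCF4 beta-lactamase fluorescence was read; Hill fits gave IC50.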

[6] = target: Retinoic acid receptor RXR-alpha (Homo sapiens) (UniProt P19793); assay: qHTS assay for small molecule agonists of retinoid X receptor alpha signaling (AID 588544);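 also: 0% = DMSO basal wells and 100% = reference agonist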
Sequence of Retinoic acid receptor RXR-alpha (Homo sapiens) (P19793 whole entry, looked up): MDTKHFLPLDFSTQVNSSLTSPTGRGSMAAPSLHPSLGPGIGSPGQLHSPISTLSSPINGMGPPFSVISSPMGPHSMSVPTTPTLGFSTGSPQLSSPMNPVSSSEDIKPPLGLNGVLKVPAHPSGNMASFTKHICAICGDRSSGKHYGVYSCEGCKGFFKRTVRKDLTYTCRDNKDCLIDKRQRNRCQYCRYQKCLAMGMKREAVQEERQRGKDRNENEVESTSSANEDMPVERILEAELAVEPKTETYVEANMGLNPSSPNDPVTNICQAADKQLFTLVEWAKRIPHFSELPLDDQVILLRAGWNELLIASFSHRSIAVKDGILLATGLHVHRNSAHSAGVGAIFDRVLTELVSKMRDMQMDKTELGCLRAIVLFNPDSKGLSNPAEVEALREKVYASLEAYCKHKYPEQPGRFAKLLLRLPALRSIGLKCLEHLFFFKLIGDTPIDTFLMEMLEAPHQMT

[7] = target: Thyroid hormone receptor beta (Homo sapiens) (UniProt P10828); assay: qHTS assay for small molecule agonists of thyroid hormone receptor beta signaling (AID 588545);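 also: 0% = DMSO only and 100% = 10 nM T3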
Sequence of Thyroid hormone receptor beta (Homo sapiens) (P10828 whole entry, looked up): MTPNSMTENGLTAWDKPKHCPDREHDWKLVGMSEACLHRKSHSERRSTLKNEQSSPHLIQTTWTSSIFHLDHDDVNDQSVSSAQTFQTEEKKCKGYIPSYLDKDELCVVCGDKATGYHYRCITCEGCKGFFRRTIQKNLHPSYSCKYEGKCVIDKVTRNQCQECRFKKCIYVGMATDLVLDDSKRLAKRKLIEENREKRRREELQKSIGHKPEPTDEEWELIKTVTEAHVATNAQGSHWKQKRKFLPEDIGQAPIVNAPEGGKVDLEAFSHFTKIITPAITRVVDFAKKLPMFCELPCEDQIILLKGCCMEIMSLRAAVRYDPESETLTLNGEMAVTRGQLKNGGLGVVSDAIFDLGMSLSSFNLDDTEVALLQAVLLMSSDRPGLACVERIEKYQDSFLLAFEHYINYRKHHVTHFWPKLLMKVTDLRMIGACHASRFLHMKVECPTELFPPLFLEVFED
How it was run: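 Compounds were tested as agonists in TR-UAS-bla-GripTite HEK 293 cells. After 18 hrs at 37 C, CCF4 substrate was added and fluorescence read after 2 hrs at room temperature.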

[8] = qHTS assay for small molecule antagonists of retinoid X receptor alpha signaling (AID 588546; active = well fitted inhibition curve with a large enough effect in the signal ratio, with a control signal flat, not every such curve was filed as active; the % refers to the signal ratio;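 also: cells stimulated with 9-cis-retinoic acid as agonist; % is scaled to controls: 0 for no effect and ±100 for the full control effect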); settings: HEK293T RXRa-UAS-bla, beta-lactamase ratio, antagonist mode; measured here: W530 green channel, cytotoxicity proxy
How it was run: (§1)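 Beta-lactamase reporter inhibition, read as CCF4 fluorescence ratio (ex 405, em 460/530 nm) after 2 h at RT. HEK293T UAS-bla cells, 2500/well, were stimulated with 9-cis-RA at 500 or 100 nM final alongside test compound for 18 h at 37 C.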

[9] = target: Retinoic acid receptor RXR-alpha (Homo sapiens) (UniProt P19793); assay: as above; settings: HEK293T RXRa-UAS-bla, beta-lactamase ratio, antagonist mode
How it was run: as §1

[10] = qHTS assay for small molecule activators of the p53 signaling pathway (AID 651743; active = well fitted activation curve with a large enough effect in the signal ratio, not every such curve was filed as active; the % refers to the signal ratio; also: series mostly up to about 92 µM; % of control where 0% means no effect); settings: HCT-116 p53RE-bla, beta-lactamase FRET ratio, 16 h; activation: stronger effect = higher value
How it was run: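 Agonist-mode quantitative HTS in HCT-116 cells carrying a p53-response-element beta-lactamase reporter; 16 h compound treatment at 37 C, then FRET substrate loading for 2 h at room temperature and fluorescence read.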

[11] = qHTS assay for small molecule activators of the nuclear factor-kappa B (NF-kB) signaling pathway (AID 651749; active = well fitted activation curve with a large enough effect in the signal ratio; the % refers to the signal ratio; also: series mostly up to about 77 µM; % of control where 0% means no effect); settings: NF-kB-bla ME-180 cells, beta-lactamase FRET ratio, 16 h; activation: stronger effect = higher value
How it was run: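 Human ME-180 cervical cells with an NF-kB-bla construct; compounds added via 23 nL pin transfer, DMSO as vehicle; incubation 16 hr. Reporter activity measured by FRET disruption.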

[12] = qHTS assay for environmental chemicals that activate the Aryl hydrocarbon Receptor (AhR) signaling pathway (AID 651777; active = well fitted curve in the direction sought with a large enough effect; an effect the other way counts as inactive or inconclusive; also: nearly all actives have a fitted effect of over 15% in size; also: potency is read from the fitted curve at half-maximal effect; as to activation: % of control where 0% means no effect); settings: 1A2-DRE human hepatoma cells, luciferase, 24 h; activation: stronger effect = higher value
How it was run: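 Luminescence read-out: One-Glo added for 30 min at RT after 24 hr compound treatment (37 C, 5% CO2) of human hepatoma cells expressing a DRE/CYP1A2 promoter–luciferase reporter; increased signal indicates AhR activation.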

[13] = qHTS assay for small molecule agonists of the antioxidant response element (ARE) signaling pathway measured by Nrf2-dependant transcriptional activity (AID 720636; active = well fitted curve in the direction sought with a large enough effect in the repeat runs; an effect the other way counts as inactive or inconclusive;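 also: HepG2 cells with an ARE-driven luciferase reporter; % of control where 0% means no effect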)
How it was run: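 HepG2 ARE-luc reporter line, 1% dialyzed FBS; 6 hr attachment at 37 C, compound pinned in, 16 hr at 37 C/5% CO2; ONE-Glo, 30 min RT, luminescence read.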

[14] = qHTS assay for small molecule agonists of the antioxidant response element (ARE) signaling pathway measured by Nrf2-dependant transcriptional activity - cell viability counter screen (AID 720653; active = well fitted curve in the direction sought with a large enough effect in the repeat runs; an effect the other way counts as inactive or inconclusive; also: % is scaled to controls: 0 for no effect and ±100 for the full control effect); settings: ARE-bla HepG2 viability, CellTiter-Glo ATP luminescence, 16 h; max response: stronger effect = lower value
How it was run: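 ARE-bla HepG2 cells (2,000/well) rested 5 hrs at 37C/5% CO2, then exposed to compounds in DMSO for 16 hrs. Viability was read in the same wells as intracellular ATP by luminescence, 30 min at room temperature after reagent addition.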

[15] = qHTS assay for cell viability of HEK293 cells (AID 743288; active = well fitted curve in the direction sought with a large enough effect; an effect the other way counts as inactive or inconclusive; also: % is scaled to controls: 0 for no effect and ±100 for the full control effect; nearly all actives have a fitted effect of over 50% in size); settings: ATP luminescence (CellTiter-Glo), 18 h; max response: stronger effect = lower value
How it was run: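 Readout is luciferase-coupled ATP content (CellTiter-Glo luminescence, 30 min room temperature) as a measure of metabolically competent cells. Parental HEK293 cells were plated 5 h or more before compound addition, then treated 18 h at 37 C.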

[16] = qHTS assay for cell viability of the p53RE-bla HCT-116 cell line (AID 743292; active = well fitted curve in the direction sought with a large enough effect; an effect the other way counts as inactive or inconclusive; also: % is scaled to controls: 0 for no effect and ±100 for the full control effect; nearly all actives have a fitted effect of over 55% in size)
How it was run: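 Luminescent ATP quantitation (CellTiter-Glo) served as the viability read-out; reagent was added after 16 h compound exposure at 37 C and read after 30 min at room temperature. Cells: p53RE-bla HCT-116, 4,000 per well.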

[17] = target: Glucocorticoid receptor (Homo sapiens) (UniProt P04150); assay: qHTS assay for small molecule agonists of glucocorticoid receptor signaling (AID 588532; active = well fitted curve in the direction sought with a large enough effect in the signal ratio, with a control signal flat; the % refers to the signal ratio;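 also: 100% = dexamethasone at 0.1 µM and 0% = DMSO only wells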); settings: HeLa MMTV-bla, beta-lactamase ratio, agonist, 18 h; activation: stronger effect = higher value, percent of dexamethasone control, DMSO zero
Sequence of Glucocorticoid receptor (Homo sapiens) (P04150 whole entry, looked up): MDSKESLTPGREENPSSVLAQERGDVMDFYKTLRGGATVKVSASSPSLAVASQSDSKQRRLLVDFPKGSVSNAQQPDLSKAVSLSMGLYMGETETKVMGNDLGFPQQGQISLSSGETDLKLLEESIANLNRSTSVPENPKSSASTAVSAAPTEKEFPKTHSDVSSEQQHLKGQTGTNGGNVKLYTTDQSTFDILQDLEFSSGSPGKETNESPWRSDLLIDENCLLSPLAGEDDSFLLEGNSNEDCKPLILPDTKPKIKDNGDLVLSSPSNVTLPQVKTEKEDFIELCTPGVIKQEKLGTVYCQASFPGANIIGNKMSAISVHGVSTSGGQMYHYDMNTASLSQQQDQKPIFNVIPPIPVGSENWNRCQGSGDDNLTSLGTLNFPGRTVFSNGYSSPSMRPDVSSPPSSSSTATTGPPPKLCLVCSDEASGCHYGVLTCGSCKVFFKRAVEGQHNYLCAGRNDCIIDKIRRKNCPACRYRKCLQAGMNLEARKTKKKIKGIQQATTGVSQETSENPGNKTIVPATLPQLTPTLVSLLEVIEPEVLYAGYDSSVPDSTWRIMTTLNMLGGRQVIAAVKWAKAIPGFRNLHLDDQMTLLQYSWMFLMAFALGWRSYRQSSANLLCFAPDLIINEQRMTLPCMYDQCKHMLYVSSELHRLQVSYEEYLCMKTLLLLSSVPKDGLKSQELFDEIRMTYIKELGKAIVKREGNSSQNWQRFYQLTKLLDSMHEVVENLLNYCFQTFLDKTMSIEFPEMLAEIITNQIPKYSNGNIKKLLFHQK
How it was run: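 Titration series, up to 92 uM, applied to GRE-bla HeLa cells for 18 h at 37 C. Detection by CCF4 FRET substrate after 2 h at RT.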

[18] = target: Vitamin D3 receptor (Homo sapiens) (UniProt P11473); assay: qHTS assay for small molecule agonists of vitamin D receptor signaling (AID 588543);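 also: 0% = DMSO basal and 100% = reference agonist control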
How it was run: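 Agonist-mode beta-lactamase reporter: HEK293T VDR-UAS-bla cells in charcoal-stripped 2% FBS, compound series 16 h 37 C, CCF4 2 h RT. EC50 from Hill fit, scaled against DMSO and 50 nM calcitriol control.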

[19] = target: Peroxisome proliferator-activated receptor alpha (Homo sapiens) (UniProt Q07869); assay: qHTS assay for small molecule agonists of the peroxisome proliferator-activated receptor alpha (PPARalpha) signaling pathway (AID 651778; active = well fitted curve in the direction sought with a large enough effect; an effect the other way counts as inactive or inconclusive; also: % of control where 0% means no effect); settings: PathHunter PPARalpha complementation, chemiluminescence, 6 h; max response: stronger effect = higher value
Sequence of Peroxisome proliferator-activated receptor alpha (Homo sapiens) (Q07869 whole entry, looked up): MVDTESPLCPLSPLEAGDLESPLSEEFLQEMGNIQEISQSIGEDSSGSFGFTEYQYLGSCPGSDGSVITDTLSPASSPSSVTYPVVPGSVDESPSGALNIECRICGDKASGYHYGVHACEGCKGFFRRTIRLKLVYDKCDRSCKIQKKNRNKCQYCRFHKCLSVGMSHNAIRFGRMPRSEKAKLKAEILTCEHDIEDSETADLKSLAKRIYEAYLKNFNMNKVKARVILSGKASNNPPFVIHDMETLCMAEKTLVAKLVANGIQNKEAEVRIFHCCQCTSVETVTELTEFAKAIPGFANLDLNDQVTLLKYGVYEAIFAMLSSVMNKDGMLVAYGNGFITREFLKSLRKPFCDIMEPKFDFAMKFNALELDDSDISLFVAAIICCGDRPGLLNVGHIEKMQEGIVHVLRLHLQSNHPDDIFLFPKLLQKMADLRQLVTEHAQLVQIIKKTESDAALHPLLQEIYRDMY
How it was run: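 Cells plated at 2,000/well and held overnight at 37 C, 5% CO2, then compound added by pin tool for 6 hr; after PathHunter detection reagent and 60 min at room temperature, chemiluminescence from enzyme complementation was read.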

[20] = target: Nuclear receptor subfamily 1 group I member 2 (Rattus norvegicus) (UniProt Q9R1A7); assay: qHTS assay for small molecule activators of the rat pregnane X receptor (rPXR) signaling pathway (AID 651751; call rule not given here; also: 0% is about no effect); settings: rPXR reporter cells, luciferase (One-Glo), 24 h
Sequence of Nuclear receptor subfamily 1 group I member 2 (Rattus norvegicus) (Q9R1A7 whole entry, looked up): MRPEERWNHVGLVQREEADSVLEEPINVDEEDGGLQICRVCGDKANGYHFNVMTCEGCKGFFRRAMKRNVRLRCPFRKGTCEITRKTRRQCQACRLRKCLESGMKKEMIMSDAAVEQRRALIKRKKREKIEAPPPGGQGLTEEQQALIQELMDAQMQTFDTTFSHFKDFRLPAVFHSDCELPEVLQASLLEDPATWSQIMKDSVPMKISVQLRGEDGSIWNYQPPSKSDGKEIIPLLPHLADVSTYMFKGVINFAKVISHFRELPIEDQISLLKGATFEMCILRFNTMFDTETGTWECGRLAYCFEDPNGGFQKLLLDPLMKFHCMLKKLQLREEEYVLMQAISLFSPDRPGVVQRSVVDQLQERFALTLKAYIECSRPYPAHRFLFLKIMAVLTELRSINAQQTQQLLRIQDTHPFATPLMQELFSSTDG

Sequence of Estrogen receptor (Homo sapiens) (P03372 whole entry, looked up): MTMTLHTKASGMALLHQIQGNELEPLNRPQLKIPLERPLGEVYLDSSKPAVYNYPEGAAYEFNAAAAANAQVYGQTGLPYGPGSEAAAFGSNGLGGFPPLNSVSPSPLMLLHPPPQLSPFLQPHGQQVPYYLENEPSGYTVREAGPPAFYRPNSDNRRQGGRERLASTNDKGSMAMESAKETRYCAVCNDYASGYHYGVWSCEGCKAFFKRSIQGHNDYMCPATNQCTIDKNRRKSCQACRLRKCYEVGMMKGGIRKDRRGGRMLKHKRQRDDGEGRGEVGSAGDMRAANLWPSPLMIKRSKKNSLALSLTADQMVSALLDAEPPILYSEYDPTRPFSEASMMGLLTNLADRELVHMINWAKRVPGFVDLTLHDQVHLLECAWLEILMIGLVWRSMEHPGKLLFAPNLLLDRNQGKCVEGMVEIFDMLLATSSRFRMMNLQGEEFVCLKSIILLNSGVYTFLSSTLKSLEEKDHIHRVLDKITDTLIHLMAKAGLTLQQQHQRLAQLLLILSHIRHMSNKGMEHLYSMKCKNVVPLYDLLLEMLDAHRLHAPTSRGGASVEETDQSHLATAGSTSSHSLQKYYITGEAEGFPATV

ClC1=C(Cl)C2(Cl)C3C4OC4C(Cl)C3C1(Cl)C2(Cl)Cl (configuration not stated)
inactive: Potency [1] | outcome [2] | Potency [3] | Potency [4] | Potency [5] | Potency [6] | Potency [7] | max response [9] -6.75% | activation [10] -0.997% | activation [11] 4.48% | activation [12] -0.371% | Potency [13] | max response [14] 0.273% | max response [15] -17.2% | Potency [16]
-11.3%: max response [8]

C=CCOC(=O)C(C)(C)OC(=O)c1cc(-n2c(=O)cc(C(F)(F)F)n(C)c2=O)ccc1Cl
-18.1%: max response [8]
inactive: Potency [1] | activation [17] -1.05% | outcome [2] | Potency [3] | Potency [4] | outcome [18] | Potency [6] | Potency [7] | max response [9] 23.7% | activation [10] 4.39% | activation [12] 1.35% | max response [19] 2.63% | Potency [13] | max response [15] -6.91%

N#CCNC(=O)c1cnccc1C(F)(F)F
inactive: activation [17] 0.151% | outcome [2] | Potency [3] | Potency [4] | Potency [5] | Potency [6] | Potency [7] | max response [9] -7.71% | activation [10] -2.69% | activation [12] 1.26% | Potency [13] | max response [14] -0.0757% | max response [15] -6.61% | Potency [16] | max response [20] 3.48%
-6.46%: max response [8]

O=C(NC(=O)c1c(F)cccc1F)Nc1cc(Cl)c(OC(F)(F)C(F)C(F)(F)F)c(Cl)c1F (configuration not stated)
inactive: Potency [3] | Potency [4] | outcome [18] | Potency [6] | Potency [7] | max response [9] 4.34% | activation [10] 2.49% | activation [11] 4.04% | activation [12] 6.63% | max response [19] 6.43% | max response [15] -24.3% | Potency [16] | max response [20] 9.17%
-6.84%: max response [8]

ClCc1ccccc1Cl
-6.52%: max response [8]
inactive: activation [17] -3.29% | Potency [4] | Potency [5] | outcome [18] | Potency [6] | Potency [7] | max response [9] 0.106% | activation [12] 0.685% | max response [19] 1.31% | Potency [13] | max response [15] -1.39% | Potency [16] | max response [20] -0.702%

CCC[CH2][Sn]([CH2]CCC)([CH2]CCC)[CH2]CCC
inactive: activation [17] -2.61% | outcome [2] | Potency [3] | Potency [5] | outcome [18] | Potency [7] | max response [9] 4.03% | activation [10] -3.46% | activation [11] 1.03% | activation [12] 0.926% | max response [19] -1.25% | Potency [13] | max response [14] 1.93% | max response [15] -5.3% | Potency [16] | max response [20] 8.28%
6.88%: max response [8]

Cc1nc(N(C)C)nc(OC(=O)N(C)C)c1C
-14.1%: max response [8]
inactive: activation [17] 1.95% | outcome [2] | Potency [3] | Potency [4] | Potency [5] | Potency [6] | Potency [7] | max response [9] 5.66% | activation [12] -0.147% | max response [19] -0.626% | Potency [13] | max response [15] -11.4% | Potency [16] | max response [20] -4.44%

O=[N+]([O-])c1ccc2ccc3cccc4ccc1c2c34
inactive: activation [17] -22% | outcome [18] | Potency [6] | Potency [7] | activation [12] 2.13% | max response [19] -0.269% | max response [14] -9.82% | max response [15] -25% | Potency [16] | max response [20] 3%

CCNS(=O)(=O)C(F)(F)C(F)(F)C(F)(F)C(F)(F)C(F)(F)C(F)(F)C(F)(F)C(F)(F)F
inactive: outcome [2] | Potency [3] | Potency [4] | outcome [18] | Potency [6] | Potency [7] | max response [9] 6.49% | activation [12] 1.24% | max response [19] 5.8% | Potency [13] | max response [14] -7.97% | max response [15] -20.2% | Potency [16] | max response [20] 2.04%
-8.67%: max response [8]

CCS(=O)(=O)c1cccnc1S(=O)(=O)NC(=O)Nc1nc(OC)cc(OC)n1
inactive: activation [17] -0.845% | outcome [2] | Potency [3] | Potency [4] | Potency [5] | outcome [18] | Potency [7] | max response [9] 8.72% | activation [10] -3.66% | activation [11] -1.37% | max response [19] -2.57% | max response [14] 15.3% | max response [15] -6.2% | Potency [16] | max response [20] -1.1%
active: Potency [12] 31.6 µM
-3.64%: max response [8]

O=C1C=CC(=O)c2ccccc21
-1.96%: max response [8]
inactive: activation [17] 0.432% | outcome [2] | Potency [3] | Potency [4] | outcome [18] | Potency [6] | Potency [7] | max response [9] -12.9% | activation [10] -3.99% | activation [11] -1.33% | max response [19] -1.22% | Potency [13] | max response [14] -8.11% | max response [15] -3.96% | Potency [16] | max response [20] 2.78%
active: Potency [12] 15.8 µM

COP(=O)(OC)Oc1nc(Cl)c(Cl)cc1Cl
-0.949%: max response [8]
inactive: Potency [5] | outcome [18] | Potency [6] | Potency [7] | max response [9] 1.04% | activation [10] 6.76% | activation [11] 1.02% | activation [12] 1.43% | max response [19] -0.672% | Potency [13] | max response [14] -0.97% | max response [15] -6.19% | Potency [16] | max response [20] 0.764%
